Most compounds without a hit are left out; they make up all but 3.7% or so of the library.
ERb SRC1 inh = inhibitors of ERβ-SRC1 coactivator interaction, primary screen, biochemical, TR-FRET, ERβ LBD, SRC-1 peptide. TR-FRET ER-beta LBD / SRC1-Cy5 peptide binding; receptor agonist-loaded with 1 µM estradiol. inhibition, % at 25.6 µM. 1.3% of 86,000 active;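 active = compounds whose percent inhibition of the receptor-coactivator binding signal exceeds about 50% in the single-dose screen, limit read from the data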
Smad3 inh = Smad3/FoxH1 peptide binding inhibitors, primary screen, biochemical, TR-FRET; AID 630, 2007; Mothers against decapentaplegic homolog 3 (Homo sapiens), P84022; inhibition, % at 25 µM; 0.29% of 88,000 active; TR-FRET Smad3/Dy647-FoxH1 peptide binding, europium anti-His;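 active = compounds that reduce the energy-transfer binding signal between the protein and its labelled peptide by more than half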
ERa coact inh = ERα–SRC-1 coactivator interaction inhibitors, primary screen, biochemical, TR-FRET, ERα LBD, estradiol-bound. Estrogen receptor (Homo sapiens), P03372. TR-FRET ER-alpha LBD / SRC-1 peptide. inhibition, % at 25.6 µM. 1.7% of 86,000 active. AID 629, 2007; in the data active = inhibition above about 50%
Target sequence (P03372 whole entry, looked up, the tested form may be a part): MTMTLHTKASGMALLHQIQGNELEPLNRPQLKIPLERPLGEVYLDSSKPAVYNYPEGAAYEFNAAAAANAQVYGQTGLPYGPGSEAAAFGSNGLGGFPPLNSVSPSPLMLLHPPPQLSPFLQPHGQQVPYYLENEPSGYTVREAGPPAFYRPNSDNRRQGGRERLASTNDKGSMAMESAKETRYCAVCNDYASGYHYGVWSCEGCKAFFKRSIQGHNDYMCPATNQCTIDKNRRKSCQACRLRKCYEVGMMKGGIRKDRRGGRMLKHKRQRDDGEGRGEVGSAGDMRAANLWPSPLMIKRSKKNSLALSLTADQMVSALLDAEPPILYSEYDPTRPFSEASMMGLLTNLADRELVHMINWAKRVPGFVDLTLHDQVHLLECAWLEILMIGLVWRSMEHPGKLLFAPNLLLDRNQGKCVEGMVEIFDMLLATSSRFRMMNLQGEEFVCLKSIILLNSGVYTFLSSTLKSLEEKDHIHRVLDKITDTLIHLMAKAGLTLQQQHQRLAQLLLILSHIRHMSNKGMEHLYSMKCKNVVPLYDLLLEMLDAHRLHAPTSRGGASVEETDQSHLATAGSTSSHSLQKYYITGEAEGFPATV
ERa coact pot = enhancers of ERα–SRC-1 coactivator binding, primary screen, biochemical, TR-FRET, ERα LBD, low estradiol. Estrogen receptor (Homo sapiens), P03372. TR-FRET ERalpha-LBD/SRC-Cy5 coactivator binding, 2 h; 100 = basal binding, no effect. coactivator binding (% of control), % at 25.6 µM. 1.3% of 86,000 active; in the data active = activity above about 200%;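 note: binding measured in presence of low estradiol as agonist stimulus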
A number is an active result; i = inactive; nt = no result given; + = active, no number; [ ] = another dose, or the depositor's remark.

SMILES	ERb SRC1 inh	Smad3 inh	ERa coact inh	ERa coact pot
CCOC(=O)C1=C(CSc2nc(-c3ccccc3)ccc2C#N)OC(N)=C(C#N)C1c1ccc(OC)cc1 (stereo unspecified)	i	i	i	i
O=S(=O)(Nc1nc2c(s1)CCCC2)c1ccc2ccccc2c1	i	i	i	i
O=C1c2ccccc2-c2onc3ccc(NCCCn4ccnc4)c1c23	i	i	69.9[fluorescence artefact?]	i
CN1CCc2c(sc3c2C(=O)NC(c2cn(Cc4ccccc4)c4ccccc24)N3)C1 (stereo unspecified)	64.0[fluorescence artefact?]	i	89.6[fluorescence artefact?]	i
Cc1ccc(-n2c(SCC(N)=O)nc3c([nH]c4ccccc43)c2=O)cc1	i	i	i	i
COC(=O)C(CCCCNC(=O)OCc1ccccc1)NC(=O)CN (stereo unspecified)	i	i	91[fluorescence artefact?]	i
CC1(C)Cc2c(c(N3CCOCC3)nc3sc4c(=O)[nH]cnc4c23)CS1	54.6[fluorescence artefact?]	i	i	i
COc1cccc(OCc2nnc(SCC(=O)NCc3ccco3)n2C)c1	i	i	i	i
Oc1cc(CN2COc3ccccc32)c(O)cc1CNC1CCCCC1	nt	74	nt	nt
Cc1ccc2cc(CN(CC3CCCO3)C(=O)c3ccco3)c(=O)[nH]c2c1C (stereo unspecified)	54	i	i	i
Cc1ccc(S(=O)(=O)N2CCN(c3ccc(S(=O)(=O)N4CCOCC4)cn3)CC2)cc1	i	i	i	346[fluorescence artefact?]
CC(C)Cn1c(=O)c(C(=O)Nc2ccncc2)c(O)c2ccccc21	i	i	51[fluorescence artefact?]	i
Oc1c(Cl)cc(Cl)c2c1NCCC2	70[fluorescence artefact?]	i	89[fluorescence artefact?]	i
CSc1nc2ccc3nc(NC(=O)c4cccs4)sc3c2s1	79.3[fluorescence artefact?]	i	69.4[fluorescence artefact?]	i
CCOC(=O)N1CCC(NC(=O)c2cnn3c(C(F)(F)F)cc(-c4cccc(OC)c4)nc23)CC1	51[fluorescence artefact?]	i	72[fluorescence artefact?]	i
CN(C)CCCNc1ncnc2nc[nH]c12	nt	i	nt	nt
C=CCNc1nc(-c2cccc(OC)c2O)nc2ccccc12	i	i	58.0	i
O=C(c1ccc2nc(-c3ccco3)c(-c3ccco3)nc2c1)N1CCN(c2ncccn2)CC1	86[fluorescence artefact?]	i	76[fluorescence artefact?]	i
CC(C)(C)c1ccc(O)c(CN(Cc2cc(C(C)(C)C)ccc2O)c2ccccc2)c1	nt	i	nt	nt
O=C(NCc1ccco1)c1cc2ccccc2c(=O)o1	i	i	57.1	i
O=S(=O)(Nc1ccc(-c2nc3cccnc3s2)cc1)c1ccc(Cl)s1	i	i	77.2[fluorescence artefact?]	i
COc1ccc(C2=Nn3c(nnc3-c3cccnc3)SC2)cc1	58[fluorescence artefact?]	i	i	i
O=C(COc1ccc(S(=O)(=O)NC2CCCCC2)cc1)N1CCN(c2cccc(Cl)c2)CC1	i	i	i	i
COc1cccc(C2CC(c3ccccc3OC)n3ncnc3N2)c1 (stereo unspecified)	i	i	i	595.1[fluorescence artefact?]
O=C(NCc1ccccn1)C1CCC(=O)N1C1CCCCC1 (stereo unspecified)	i	i	82[fluorescence artefact?]	i
SMILES	ERb SRC1 inh	Smad3 inh	ERa coact inh	ERa coact pot
O=C(NCC(=O)N(CC1CCCO1)C1(C(=O)NC2CCCCC2)CCCCC1)c1ccccc1 (stereo unspecified)	i	i	i	i
CC12CCCCC1(O)[N+](=O)C1=C(CCCC1)N2[O-] (stereo unspecified)	66	i	i	i
O=C(CSc1ncnc2c1oc1ccccc12)Nc1ccccc1F	55[fluorescence artefact?]	i	i	406[fluorescence artefact?]
CCc1nc(SCC(=O)Nc2cc(C)on2)c2c(C)c(C)sc2n1	i	i	i	234.0[fluorescence artefact?]
Cc1[nH]c2ccc(-c3nnc(SCC(=O)c4ccc(F)cc4)o3)cc2c1C	55[fluorescence artefact?]	i	65[fluorescence artefact?]	i
C[C@@]12CC[C@@H]3[C@H](CCC4=CC(=O)CC[C@]43C)[C@H]1CC[C@H]2C(=O)COS(=O)(=O)c1ccc(Br)cc1	nt	i	nt	nt
Nc1nc(N)nc(CC(=O)O)n1	nt	i	nt	nt
CC(C)(C)COS(=O)OCC(C)(C)C	nt	i	nt	nt
COc1ccc(-c2nnc(-c3cc4c(ccc5ccccc54)oc3=O)o2)cc1	i	i	51.6	i
NNC(=O)CS(=O)(=O)Nc1ncccn1	nt	i	nt	nt
CCN(C(=O)CN1CCN(c2ccccc2OC)CC1)c1c(N)n(Cc2ccccc2)c(=O)[nH]c1=O	i	i	i	i
CCCc1[nH]nc2c1C(c1ccc(OC(=O)N3CCOCC3)c(OC)c1)C(C#N)=C(N)O2 (stereo unspecified)	i	i	i	i
CNc1oc(-c2ccccc2Cl)nc1C#N	i	i	i	i
Cc1cc(NC(=O)CSc2nc3c(sc4ccccc43)c(=O)n2CCCN2CCOCC2)n[nH]1	i	i	i	i
COc1cc(-c2nc(-c3ccc(Br)o3)no2)cc(OC)c1OC	i	i	i	i
CC1CCCC(C)N1C(=O)Nc1cccc(Cl)c1 (stereo unspecified)	52.8	i	i	i
Cc1nc2c(c(=O)n1CCC1=CCCCC1)c1nc3ccccc3nc1n2/N=C/c1ccco1	55.5	i	79.5[fluorescence artefact?]	i
Cc1ccc(O)c(C2=Nc3ccccc3N=C(c3ccco3)C2)c1	i	i	i	228[fluorescence artefact?]
Cc1ccc(S(=O)(=O)O[C@@H]2[C@@H]3OC(C)(C)O[C@@H]3O[C@@H]2[C@@H]2COC(C)(C)O2)cc1	nt	i	nt	nt
CCc1[nH]nc2c1C(c1cccc(OC(=O)N3CCOCC3)c1)C(C#N)=C(N)O2 (stereo unspecified)	i	i	i	563
O=S(=O)(Nc1ncnc2sc3c(c12)CCC3)c1ccc2ccccc2c1	53	i	i	i
Cc1ccnc(NC(=O)c2c(O)c3ccccc3n(C)c2=O)c1	i	i	i	345[fluorescence artefact?]
COC(=O)Oc1c(Br)c(=O)oc2ccccc12	i	i	63.8	i
COc1cccc(-n2c(SCC(=O)Nc3cc(C)on3)nc3c([nH]c4ccccc43)c2=O)c1	i	i	i	i
CC1(C)Cc2c(sc3c2c2ncnn2c2nnc(SCC(=O)NCc4ccco4)n32)CO1	74[fluorescence artefact?]	i	i	i
SMILES	ERb SRC1 inh	Smad3 inh	ERa coact inh	ERa coact pot
CCOc1ccccc1CN1C(=O)c2ccccc2C1C(=O)NC(C)CC (stereo unspecified)	i	i	i	i
C=CCn1c(SCC(=O)NC(=O)NCc2ccco2)nc2sc(CC)cc2c1=O	65	i	74	i
CCCn1c(C)nc2c(c1=O)c1nc3ccccc3nc1n2CCC1=CCCCC1	i	i	i	i
C[C@H]1CCCC2(CC[N+](C)(CCC[N+](C)(C)C)CC2)C1 (stereo partly specified)	nt	i	nt	nt
Cc1nc(NNC(=O)c2ccc([N+](=O)[O-])cc2)cc(-c2ccccc2)n1	i	i	i	204[fluorescence artefact?]
NNC(=O)c1ccc[n+](CCc2ccccc2)c1	nt	i	nt	nt
CCOC(=O)c1sc(C)c2c(=O)n(CCCN3CCOCC3)cnc12	i	i	i	i
Cc1ccc2cccc(NC(=O)c3ccc(Br)o3)c2n1	i	i	i	i
CCOC(=O)c1cnn2c(C(F)(F)F)cc(-c3ccccc3)nc12	i	i	i	i
CCN1CCCCC(=N/O)/C(=N\O)CCCC1	nt	i	nt	nt
c1ccc(/C(=N\Nc2nc3ccccc3s2)c2ccccn2)cc1	nt	i	nt	nt
CCCCNc1c(CN)cnc2cc(Cl)ccc12	nt	i	nt	nt
O=C(CCn1ccc2ccccc21)Nc1ccc(N2CCOCC2)cc1	i	i	i	i
COc1cc(O)c2c(O)c3c(c4c2c1[C@]1(C4)C(C)=CCCC1(C)C)[C@H](O)[C@@]1(O)CC(=O)C(C(N)=O)=C(O)[C@]1(O)C3=O	nt	i	nt	nt
Brc1ccc2c(c1)c1nc3ccccc3nc1n2CCN1CCOCC1	i	i	55.8[fluorescence artefact?]	i
CCOC(=O)c1[nH]c(C)c(C(=O)N2CCN(C(=O)OCC)CC2)c1CC	i	i	99[fluorescence artefact?]	i
